Some structures have more than one record in an assay (separate samples or runs), and their calls can disagree. The source made the active and inactive calls. Rule for the calls: active = hit-call score of the fitted dose curve at least 0.9, where 1 is the maximum; inactive = score below 0.9.
assay: ATG_TGFb_CIS: Attagene CIS-FACTORIAL HepG2 Assay for human Transforming Growth Factor (TGF) (AID 2282967); conditions: HepG2 Attagene CIS TGFb reporter, mRNA transcription; actives raise or lower the signal
Protocol: ATG_CIS is a cell-based, multiplexed-readout assay that uses HepG2, a human liver cell line, with measurements taken at 24 hours after chemical dosing in a 24-well plate.ATG_TGFb_CIS is one of 52 assay component(s) measured or calculated from the ATG_CIS assay. It is designed to make measurements of mRNA induction, a form of inducible reporter, as detected with fluorescence intensity signals by Reverse transcription polymerase chain reaction (RT-PCR) and Capillary electrophoresis technology.Data from the assay component ATG_TGFb_CIS was analyzed into 1 assay endpoint. This assay endpoint, ATG_TGFb_CIS, was analyzed with bidirectional fitting relative to DMSO as the negative control and baseline of activity. Using a type of inducible reporter, measures of mRNA for gain or loss-of-signal activity can be used to understand the reporter gene at the transcription factor-level as they relate to the gene TGFB1. Furthermore, this assay endpoint can be referred to as a primary readout, because this assay has produced multiple assay endpoints where this one serves a reporter gene function. To generalize the intended target to other relatable targets, this assay endpoint is annotated to the growth factor intended target family, where the subfamily is transforming growth factor beta.
Human liver HepG2 cells are transiently transfected with multiple reporter transcription units (MRTUs) in 6-well plates using FuGene 6 reagent (Roche; 3 ml FuGene/1 mg DNA). The MRTU constructs are regulated by a cis-regulating element (promoter). […] A major difference between the CIS and TRANS system is that in CIS activities of endogenous TFs are measured, whereas the TRANS assay evaluates changes in activities of exogenous, chimeric NR-Gal4 proteins. […] At the end of 24 hour incubation, total RNA was isolated using TriZol reagent (Invitrogen). The isolated RNA is then reverse-transcribed using oligo(dT) primer and Mo-MLV reverse transcriptase (Invitrogen) with DNAse I (Ambion) treatment for 30 min. The one-tenth of the produced cDNA was amplified by PCR using Taq DNA polymerase (Invitrogen) and two reporter sequence-specific primers. The PCR products were fluorescently labeled by primer extension with 6-arboxyfluorescein (6-FAM) 5'-labeled reporter sequence-specific primer (2 min at 95 C, 20 s at 68 C and 10 min at 72 C) and these products were digested with 5U of HpaI (New England Biolabs) for 2h at 37 C. The fragments were purified using Qiaquick PCR columns (Qiagen), analyzed on an ABI 3130xL genetic analyzer (Applied Biosystems) with peak positions identified by using a set of X-rhodamine (ROX)-labeled MapMarker1000 molecular weight standards (BioVentures). The raw capillary electrophoresis data was processed using Attagraph software (Attagene).

| SMILES | outcome | AC50 |
| --- | --- | --- |
| CC(C)=CC1C(C(=O)OCN2C(=O)C3=C(CCCC3)C2=O)C1(C)C (stereo unspecified) | inactive | – |
| CSC1=N[C@@](C)(c2ccccc2)C(=O)N1Nc1ccccc1 | inactive | – |
| CCc1cccc(CC)c1N(COC)C(=O)CCl | inactive | – |
| CCCSP(=O)(OCC)SCCC | inactive | – |
| CCCCSP(=O)(SCCCC)SCCCC | inactive | – |
| COc1cc(OC)nc(Sc2cccc(Cl)c2C(=O)O)n1 | inactive | – |
| CCOP(=O)(SC(C)CC)N1CCSC1=O (stereo unspecified) | inactive | – |
| CNC(=O)ON=C(SC)C(=O)N(C)C | inactive | – |
| CCOP(=S)(Oc1cnc(C(C)(C)C)nc1)OC(C)C (stereo unspecified) | – | 86.9 µM (active) |
| Nc1nc(N)nc(NC2CC2)n1 | inactive | – |
| S=C1NCCN1 | inactive | – |
| CC[C@H](C)[C@H]1O[C@]2(C=C[C@@H]1C)C[C@@H]1C[C@@H](C/C=C(\C)[C@@H](O[C@H]3C[C@H](OC)[C@@H](O[C@H]4C[C@H](OC)[C@@H](NC)[C@H](C)O4)[C@H](C)O3)[C@@H](C)/C=C/C=C3\CO[C@@H]4[C@H](O)C(C)=C[C@@H](C(=O)O1)[C@]34O)O2 | inactive | – |
| CCC(=NOC/C=C/Cl)C1=C(O)CC(C2CCOCC2)CC1=O (stereo unspecified) | inactive | – |
| FC(F)C(F)(F)OCC(Cn1cncn1)c1ccc(Cl)cc1Cl (stereo unspecified) | inactive | – |
| CCCCOC(=O)c1ccccc1C(=O)O | inactive | – |
| COP(=O)(NC(C)=O)SC (stereo unspecified) | inactive | – |
| CN(C)C(=O)Nc1cccc(C(F)(F)F)c1 | inactive | – |
| C=C(C)[C@H]1Cc2c(ccc3c2O[C@@H]2COc4cc(OC)c(OC)cc4[C@@H]2C3=O)O1 | inactive | – |
| CN(C)NC(=O)CCC(=O)O | inactive | – |
| CCc1cccc(C)c1N(C(=O)CCl)C(C)COC (stereo unspecified) | inactive | – |

| SMILES | outcome | AC50 |
| --- | --- | --- |
| COP(=O)(OC)OC(Br)C(Cl)(Cl)Br (stereo unspecified) | inactive | – |
| CCCCN(CC)c1c([N+](=O)[O-])cc(C(F)(F)F)cc1[N+](=O)[O-] | inactive | – |
| CCCSP(=O)(OCC)Oc1ccc(Br)cc1Cl (stereo unspecified) | inactive | – |
| C[N+]1(C)CCCCC1 | inactive | – |
| CSc1nc(NC(C)C)nc(NC(C)C)n1 | inactive | – |
| CCNc1nc(Cl)nc(NC(C)(C)C#N)n1 | inactive | – |
| COP(=O)(OC)C(O)C(Cl)(Cl)Cl (stereo unspecified) | inactive | – |
| CC(=NC#N)N(C)Cc1ccc(Cl)nc1 | inactive | – |
| Nc1c(Cl)cc([N+](=O)[O-])cc1Cl | – | 70.8 µM (active) |
| CSc1nnc(C(C)(C)C)c(=O)n1N | inactive | – |
| CCOP(=O)(NC(C)C)Oc1ccc(SC)c(C)c1 (stereo unspecified) | inactive | – |
| CC(COc1ccc(Oc2ccccc2)cc1)Oc1ccccn1 (stereo unspecified) | inactive | – |
| CC(C)N(C(=O)SCC(Cl)=C(Cl)Cl)C(C)C | inactive | – |
| COc1ccc(C(=CC(=O)N2CCOCC2)c2ccc(Cl)cc2)cc1OC | inactive | – |
| CC1(C(=O)Nc2ccc(O)c(Cl)c2Cl)CCCCC1 | inactive | – |
| CCC(=O)Nc1ccc(Cl)c(Cl)c1 | inactive | – |
| CCOP(=O)(OCC)Oc1cc(C)nc(C(C)C)n1 | inactive | – |
| CN1COCN(Cc2cnc(Cl)s2)C1=N[N+](=O)[O-] | inactive | – |
| CCC(CC)Nc1c([N+](=O)[O-])cc(C)c(C)c1[N+](=O)[O-] | inactive | – |
| O=[N+]([O-])c1cc(C(F)(F)F)c(Cl)c([N+](=O)[O-])c1Nc1ncc(C(F)(F)F)cc1Cl | inactive | 2.2 µM (active) |

Reference: PubChem BioAssay (EPA / NIEHS)
